In PubChem BioAssay (NCATS):
Results filed as inconclusive are left out. A call without a number means that no potency is given here. Values without a mark were called inactive. The source made the active and inactive calls. Calls come from the whole dose curve; as a rule, active = well fitted cell-killing curve with a large enough effect; inconclusive = small, poorly fitted or top-dose-only effect, or effect the other way; inactive = no such curve, though single readings can be large or run the other way.

Assays:
[1] = Viability qHTS for spleen associated tyrosine kinase inhibitor (SYKi) naive MV4-11 cells (AID 1963823); note: nearly all actives have a fitted effect of over 40% in size
Summary of the method: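 SYK inhibitor-naive MV4-11 cells, 500 per well, exposed to compounds for 72 hr at 37 C, 5% CO2. Viability read as CellTiter-Glo luminescence after 10 min at room temperature.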

[2] = Viability qHTS for spleen associated tyrosine kinase inhibitor (SYKi) drug resistant MV4-11 cells (AID 1963824); note: nearly all actives have a fitted effect of over 35% in size
Summary of the method: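 CellTiter-Glo luminescence, read 10 min after reagent addition, reports viability after a 72 hr compound exposure. Cells are an MV4-11 line made resistant to SYK inhibition, seeded at 500 per well onto compound-containing plates.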
Potency is the fitted concentration of half-maximal effect.

With `C/C=C/C=C/[C@@H]1O[C@](O)([C@H](CC)C(=O)NC/C=C/C=C(\C)[C@@H](OC)[C@@H](C)C2OC(/C=C/C=C/C=C(\C)C(=O)c3c(O)cc[nH]c3=O)[C@H](O)[C@@H]2O)[C@H](O)[C@H](O)C1(C)C` (stereo partly specified) the Potency [1] was “inactive” and the Potency [2] was 0.243 µM (active).
In the case of `O=C(O)c1cc(O[C@@H]2O[C@H](CO)[C@@H](O)[C@H](O)[C@H]2O)ccc1O`, the Potency [1] is reported as “inactive” and the Potency [2] is reported as “inactive”.
With `CC(Sc1nc2c(cnn2-c2cccc(Cl)c2)c(=O)[nH]1)C(N)=O` (stereo unspecified) the Potency [1] was “inactive” and the Potency [2] was “inactive”.
In the case of `C=C(C)[C@H]1C[C@@H](O)C(=C)CC[C@@H](O)C(=C)[C@@H](O)C1`, the Potency [1] is reported as “inactive” and the Potency [2] is reported as “inactive”.
With `CCOc1ccc(CCNC(=O)c2cc3sc(Cl)cc3n2C)cc1OCC` the Potency [1] was “inactive” and the Potency [2] was 1.64 µM (active).
With `CN(C)C(CCOc1cccc2ccccc12)c1ccccc1` (stereo unspecified) the Potency [1] was 18.4 µM (active) and the Potency [2] was 14.6 µM (active).
In the case of `CC(=O)N1c2ccccc2C2(O)CC3C(=O)NC(CC(C)C)C(=O)N3C12` (stereo unspecified), the Potency [1] is reported as “inactive” and the Potency [2] is reported as “inactive”.
With `O=C1NC(=O)/C(=C\c2ccc3nccc(-c4ccncc4)c3c2)S1` the Potency [1] was 0.13 µM (active) and the Potency [2] was 0.517 µM (active).
In the case of `O=C(/C=C/c1ccc(O)c(O)c1)O[C@H]1[C@@H]2C=CO[C@@H](O[C@@H]3O[C@H](CO)[C@@H](O)[C@H](O)[C@H]3O)[C@@H]2[C@@]2(CO)O[C@@H]12`, the Potency [1] is reported as “inactive” and the Potency [2] is reported as “inactive”.
In the case of `Cc1cc(=O)oc2cc(NC(=O)[C@H](CCC(=O)O)NC(=O)[C@H](CC(C)C)NC(=O)[C@H](CC(C)C)NC(=O)OCc3ccccc3)ccc12`, the Potency [1] is reported as “inactive” and the Potency [2] is reported as “inactive”.
In the case of `Cc1cc(CNC(=O)c2cc(C(=O)NCc3ccc(F)c(C)c3)ncn2)ccc1F`, the Potency [1] is reported as “inactive” and the Potency [2] is reported as “inactive”.
With `NC(=O)[C@H]1CCCCc2c1[nH]c1ccc(Cl)cc21` the Potency [1] was “inactive” and the Potency [2] was “inactive”.
In the case of `O=C(CCc1nnc2n(Cc3ccc(Cl)cc3)c(=O)c3ccccc3n12)NCCC1=CCCCC1`, the Potency [1] is reported as “inactive” and the Potency [2] is reported as “inactive”.
With `O=C(OC[C@H]1O[C@@H](Oc2ccccc2COC(=O)C2(O)C=CCCC2O)[C@H](O)[C@@H](O)[C@@H]1O)c1ccccc1` (stereo partly specified) the Potency [1] was “inactive” and the Potency [2] was “inactive”.
In the case of `CC(C)c1cc(C(=O)N2CC[C@H](NC(=O)C3CC3)C2)n[nH]1`, the Potency [1] is reported as “inactive” and the Potency [2] is reported as “inactive”.
With `COc1cccc(C(=O)NCCNc2nc3cc(C)cc(C)c3cc2C#N)c1` the Potency [1] was “inactive” and the Potency [2] was “inactive”.
In the case of `C[C@@H]1C(=O)O[C@H]2[C@@H](O)C34[C@H]5C[C@@H](C(C)(C)C)C36[C@@H](OC(=O)[C@@H]6O)O[C@@]4(C(=O)O5)[C@@]12O` (stereo partly specified), the Potency [1] is reported as “inactive” and the Potency [2] is reported as “inactive”.
For `N[C@@]1(C(=O)O)CC[C@H]2[C@H](C(=O)O)[C@H]21`, the Potency [1] was “inactive” and the Potency [2] was “inactive”.
In the case of `CCC/C=C/C(=O)O[C@H]1CC(C)(C)CC2[C@]13[C@H](O)O[C@@]21CCC2[C@@]4(C)CC[C@H](O[C@@H]5O[C@H](C(=O)O)[C@@H](O)[C@H](O[C@@H]6O[C@H](CO)[C@H](O)[C@H](O)[C@H]6O[C@@H]6O[C@@H](C)[C@H](O)[C@@H](O)[C@H]6O[C@@H]6OC[C@](O)(CO)[C@H]6O)[C@H]5O[C@@H]5O[C@H](CO)[C@H](O)[C@H](O)[C@H]5O)C(C)(C)C4CC[C@@]2(C)[C@]1(C)C[C@H]3OC(C)=O` (stereo partly specified), the viability (% of control) [1] is reported as 57.2% [at 9.25 µM] and the viability, % of control [2] is reported as 66.3% [at 9.25 µM].
In the case of `Cc1cc(O)cc(Oc2cc(C)c(C(=O)O)c(O)c2)c1`, the Potency [1] is reported as “inactive” and the Potency [2] is reported as “inactive”.
In the case of `COc1c(CCC(=O)O)cccc1O[C@@H]1O[C@H](CO)[C@@H](O)[C@H](O)[C@H]1O`, the Potency [1] is reported as “inactive” and the Potency [2] is reported as “inactive”.
For `CCCCOc1ccc(-c2cncc(C(=O)NCc3cccnc3N3CCOCC3)c2)cc1Cl`, the Potency [1] was 18.4 µM (active) and the Potency [2] was 13 µM (active).
For `NC(=O)c1ccc(OCC2NC(=O)C3CCCN3C2=O)cc1` (stereo unspecified), the Potency [1] was “inactive” and the Potency [2] was “inactive”.
With `C=C(C)C(=O)O[C@H]1[C@H]2C(=C)C(=O)O[C@@H]2C[C@@H](C)/C=C\C(=O)[C@](C)(O)[C@@H]1OC(C)=O` the Potency [1] was “inactive” and the Potency [2] was “inactive”.
For `CC(C)CC1(C(=O)OCc2ccc(O[C@@H]3O[C@H](CO)[C@@H](O)[C@H](O)[C@H]3O)cc2)CC(=O)OC(C(=O)O)CC(=O)OCC2OC(O1)C(OC(=O)/C=C/c1ccc(O)cc1)C(O)C2O` (stereo partly specified), the viability (% of control) [1] was 90.4% [at 9.25 µM] and the viability, % of control [2] was 89.5% [at 9.25 µM].
With `COc1cc(C(=O)OCCCN2CCCN(CCCOC(=O)c3cc(OC)c(OC)c(OC)c3)CC2)cc(OC)c1OC` the Potency [1] was 21.1 µM (active) and the Potency [2] was 21.1 µM (active).
With `CC1=COC(OC2OC(CO)C(O)C(O)C2O)C2C(CO)CC(OC(=O)/C=C/c3ccc(O)cc3)C12` (stereo unspecified) the Potency [1] was “inactive” and the Potency [2] was “inactive”.
In the case of `C[C@@H]1O[C@@H](O[C@H]2[C@H](OC(=O)[C@]34CCC(C)(C)C[C@H]3C3=CCC5[C@@]6(C)C[C@@H](O)[C@@H](O)[C@@](C)(CO)C6[C@H](O)C[C@@]5(C)[C@]3(C)CC4)OC[C@H](O)[C@@H]2O)[C@H](O)[C@H](O)[C@H]1O[C@@H]1OC[C@@H](O)[C@H](O[C@H]2O[C@H](C)[C@@H](O)[C@H](O)[C@@H]2O)[C@H]1O` (stereo partly specified), the viability (% of control) [1] is reported as 80.2% [at 9.25 µM] and the viability, % of control [2] is reported as 77.9% [at 9.25 µM].
In the case of `C/C=C(/C=C(C)/C=C/C=C/C=C(\C)C(=O)C12OC1C(O)(CCO)NC2=O)C(=O)OC` (stereo unspecified), the Potency [1] is reported as 8.93 µM (active) and the Potency [2] is reported as 11.2 µM (active).
With `COc1cc2c(cc1O)CC[C@@H]1[C@@H]2CC[C@]2(C)[C@@H](O)CC[C@@H]12` the Potency [1] was 0.833 µM (active) and the Potency [2] was 0.934 µM (active).
For `CC1(C(=O)O)CCCC2(C)C3=CCC4CC3(CCC12)CC4CO` (stereo unspecified), the Potency [1] was “inactive” and the Potency [2] was “inactive”.
With `COc1cc(-c2cccc(O)c2)cc2c1OCO2` the Potency [1] was “inactive” and the Potency [2] was “inactive”.
For `Cc1cc(-c2cc(O)ccc2Cl)cc2nnc(Nc3ccc(OCCN4CCCC4)cc3)nc12`, the Potency [1] was 1.84 µM (active) and the Potency [2] was 1.84 µM (active).
With `C[C@@H]1O[C@@H](O[C@@H]2[C@@H](O)[C@H](O[C@@H]3[C@@H](O)[C@@H](O)[C@H](O[C@H]4[C@H](OC(=O)[C@]56CCC(C)(C)C[C@H]5C5=CCC7[C@@]8(C)C[C@H](O)[C@H](O[C@@H]9O[C@H](C(=O)O)[C@@H](O)[C@H](O)[C@H]9O)[C@@](C)(CO)C8[C@H](O)C[C@@]7(C)[C@]5(C)C[C@H]6O)O[C@@H](CO)[C@@H]4O)O[C@H]3C)OC[C@H]2O)[C@H](O)[C@H](O)[C@H]1O` (stereo partly specified) the viability (% of control) [1] was 90.8% [at 9.25 µM] and the viability, % of control [2] was 95.2% [at 9.25 µM].
With `C[C@@H]1CC[C@]2(C(=O)O[C@@H]3O[C@H](CO[C@@H]4O[C@H](CO)[C@@H](O[C@@H]5O[C@@H](C)[C@H](O)[C@@H](O)[C@H]5O)[C@H](O)[C@H]4O)[C@@H](O)[C@H](O)[C@H]3O)CC[C@]3(C)C(=CCC4[C@@]5(C)C[C@@H](O)[C@H](O)[C@@](C)(CO)C5CC[C@]43C)C2[C@H]1C` (stereo partly specified) the viability (% of control) [1] was 87.5% [at 9.25 µM] and the viability, % of control [2] was 113% [at 9.25 µM].
Work on `CC(=O)OCC1OC(O[C@H]2CC[C@]34C[C@]35CC(O)[C@]3(C)[C@@H]([C@H](C)CC/C=C(\C)C(=O)O)C(O)C[C@@]3(C)C5CC[C@H]4C2(C)C)C(O)C(O)C1OC1OCC(O)C(O)C1O` (stereo partly specified) yielded a viability (% of control) [1] of 62.3% [at 9.25 µM] and a viability, % of control [2] of 79.7% [at 9.25 µM].
For `C[C@@H]1C[C@@H](O)[C@@]23CO[C@]2(CO)C[C@@H](O)CC3[C@@]12CC(c1ccoc1)OC2=O` (stereo partly specified), the Potency [1] was “inactive” and the Potency [2] was “inactive”.
For `C=C1CCC2C(OC(=O)C2(O)COC(C)=O)C2C(=C)C(O)CC12` (stereo unspecified), the Potency [1] was “inactive” and the Potency [2] was “inactive”.
In the case of `COc1ccc(CN2CCN(CCCSc3cc(C(C)(C)C)c(O)c(C(C)(C)C)c3)CC2)c(OC)c1OC`, the Potency [1] is reported as 3.48 µM (active) and the Potency [2] is reported as 3.48 µM (active).
With `CCN(CC)CCCCNc1ncc2cc(-c3c(Cl)cccc3Cl)c(NC(=O)NC(C)(C)C)nc2n1` the Potency [1] was 0.517 µM (active) and the Potency [2] was 0.58 µM (active).
For `C/C=C(\C)C(=O)OC[C@H]1O[C@@H](O[C@H]2[C@@H](O[C@H]3O[C@H](CO)[C@@H](O)[C@H](O)[C@H]3O[C@@H]3O[C@H](CO)[C@@H](O)[C@H](O)[C@H]3O)O[C@H](COC(=O)/C(C)=C/C)[C@@H](O)[C@@H]2O)[C@H](O)[C@@H](O)[C@@H]1O`, the viability (% of control) [1] was 81.8% [at 9.25 µM] and the viability, % of control [2] was 79.8% [at 9.25 µM].
`CC(C)=CCC/C(C)=C/CC/C(C)=C/COC1OC(COC2OCC(OC3OCC(O)C(O)C3O)C(O)C2O)C(O)C(OC2OC(C)C(OC3OC(C)C(OC4OCC(OC5OC(C)C(O)C(O)C5O)C(O)C4O)C(O)C3O)C(O)C2O)C1O` (stereo unspecified) gave a viability (% of control) [1] of 70.7% [at 9.25 µM] and a viability, % of control [2] of 96.7% [at 9.25 µM].
For `C=C1CCC2C(C(C)(C)O)CCC2(C)CC(O)C(=C)CCC1O` (stereo unspecified), the Potency [1] was 9.04 µM (active) and the Potency [2] was 11.4 µM (active).
In the case of `C=C1C(=O)OC2C1CCC(=C)C1CC(OC(C)=O)C(=C)C12` (stereo unspecified), the Potency [1] is reported as 3.26 µM (active) and the Potency [2] is reported as 2.31 µM (active).
`C=C1CCC2(C(=O)OC3OC(CO)C(O)C(O)C3O)CCC3(C)C(=CCC4C5(C)CCC(OC6OC(CO)C(OC7OC(C)C(O)C(O)C7O)C(OC7OCC(O)C(O)C7O)C6O)C(C)(C)C5CCC43C)C2C1` (stereo unspecified) gave a viability (% of control) [1] of 89.9% [at 9.25 µM] and a viability, % of control [2] of 105% [at 9.25 µM].
For `COc1cc(CCc2ccccc2)c(C(=O)O)c2c1CC(C(C)(C)O)O2` (stereo unspecified), the Potency [1] was “inactive” and the Potency [2] was 2.27 µM (active).
For `NS(=O)(=O)c1ccc(S(=O)(=O)Nc2cccc3c(Cl)c[nH]c23)cc1`, the Potency [1] was 0.235 µM (active) and the Potency [2] was 0.332 µM (active).
For `COC(=O)CC[C@H](NC(=O)[C@H](CC(C)C)NC(=O)OCc1ccccc1)C(=O)N[C@@H](Cc1cnc[nH]1)C(=O)N[C@@H](CC(=O)OC)C(=O)CF`, the viability (% of control) [1] was 80.3% [at 9.25 µM] and the viability, % of control [2] was 91.2% [at 9.25 µM].
